The subject of the assay is MST1R. Particulars: concentration: 1 μM,replicates: in singlicate; n = 1.
On to `C[C@@H](Oc1cc(-n2cnc3cc(-c4ccncc4)ccc32)sc1C(N)=O)c1ccccc1Cl` [GSK479719], for which the “%Inh” value was found to be 21%.
The value for `COc1cc2c(Nc3ccc(NC(=O)c4ccccc4)cc3)ncnc2cc1OCCCN1CCOCC1` [GSK301329] was 43%.
With `Cc1cccc(-c2nc(Nc3ccncc3)c3sccc3n2)n1` [GW869641] the figure was 0%.
The value for `Cl.Cl.NC[C@H](CC1CCCCC1)NC(=O)c1ccc(-c2ccnc3[nH]ccc23)s1` [GSK1581428] was 26%; that for `Cc1ccc(Nc2ccnc(Nc3ccc4c(c3)CS(=O)(=O)C4)n2)cc1O.Cl` [GW579362] was 81%.
As to `CCOC(=O)N1CCC(n2cnc(-c3ccc(F)cc3)c2-c2ccnc(N)n2)CC1` [SB-219952], the “%Inh” value stood at 0%.
With `CS(=O)(=O)c1cccc(CNc2nc(Nc3ccc4c(c3)[C@@H]3C[C@@H]4CNC3=O)ncc2C(F)(F)F)c1` the figure was 0%.
Take `O=C(Nc1ccc(Oc2ccc3nc(NC(=O)C4CC4)cn3n2)c(F)c1)c1cccn(-c2ccccc2)c1=O`: the “%Inh” value came to 39%.
With `Cc1ccc(C(=O)Nc2ccc(Oc3ccc4nc(NC(=O)C5CC5)cn4c3)c(F)c2)c(=O)n1-c1ccccc1` the figure was 100%; with `CCN1CCN(CCCC(=O)Nc2n[nH]c3nc(-c4ccc(O)cc4)c(Br)cc23)CC1` [SB-731579], 17%.
With `COC(=O)c1cccc(NC(=O)NC2CCN(c3ccnc(Nc4cc(OC)c(OC)c(OC)c4)n3)C2)c1` (stereo not drawn) [GSK1379767] the figure was 39%.
The value for `Cn1cc(-c2cccc3c(N)c(C(N)=O)nnc23)cn1` was 24%.

These data come from paper PMC5540273 (PLoS ONE, 2017).
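Note: KINOMEscan kinase panel screen.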
